Data on eight sequences can be found in the supplement of paper PMC6555819.

What all share (assay): PBM binding z-score (relative to random genomic background probes); higher = stronger binding; sequences stand for … in GC…GCGATTGACAGCGTAGAATGAAGG
Experiment [1] concerns PPARg:RXRa DBDmut IVT, anti-RXR (DBD mutation: RXRa K156A/R161A, NR concentration 270 nM, RXRa partner concentration 90 nM). The method, boiled down:
(§1)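 The probes on custom Agilent 4×180K protein-binding microarrays were double-stranded, with 34-nt variable regions bearing direct-repeat seeds, single-nucleotide variants, half-site ablations and random human genomic background sequences. Incubation lasted 1 h with ligand-free nuclear receptor dimers in PBS pH 7.4, 2% milk, 0.02% Triton X-100, 1 mM DTT, 0.2 mg/mL BSA and 0.4 mg/ml salmon testes DNA. Antibodies against each partner (one per run) detected bound dimers, and fluorescence scans were regression-normalized. Binding z-scores take the random background probes as reference.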

The test system of experiment [2] is PPARg:RXRa IVT, anti-PPARg (NR concentration 270 nM, RXRa partner concentration 90 nM). The gist of the method:
as §1

Experiment [3] deals with PPARg DBDmut:RXRa IVT, anti-PPARg (DBD mutation: PPARg1 K132A/R137A, NR concentration 270 nM, RXRa partner concentration 90 nM). The gist of the method:
as §1

Experiment [4] concerns PPARg DBDmut IVT, anti-PPARg (DBD mutation: PPARg1 K132A/R137A, NR concentration 270 nM). The gist of the method: as §1
Experiment [5] deals with PPARg homodimer (NR concentration 180 nM). The gist of the method: as §1
Experiment [6] relates to PXR:RXRa (NR concentration 270 nM, RXRa partner concentration 90 nM). The gist of the method:
as §1

Experiment [7] deals with PXR homodimer (NR concentration 270 nM). The method, boiled down:
as §1

Experiment [8] relates to RARa:RXR (NR concentration 270 nM, RXRa partner concentration 90 nM). The gist of the method:
as §1

Experiment [9] concerns RARa homodimer (NR concentration 270 nM). The gist of the method: as §1
Experiment [10] relates to RARb:RXRa (NR concentration 270 nM, RXRa partner concentration 90 nM). The gist of the method: as §1
The test system of experiment [11] is RARb homodimer (NR concentration 270 nM). The gist of the method: as §1
In experiment [12] the test system is RARg:RXRa (NR concentration 270 nM, RXRa partner concentration 90 nM). The gist of the method:
as §1

For experiment [13], the system named is RARg homodimer (NR concentration 270 nM). The gist of the method: as §1
Experiment [14] concerns RXRa DBDmut IVT, anti-RXR (DBD mutation: RXRa K156A/R161A, NR concentration 90 nM). The gist of the method:
as §1

The test system of experiment [15] is RXRa homodimer (NR concentration 180 nM). The gist of the method:
as §1

Experiment [16] deals with THRa:RXRa (NR concentration 90 nM, RXRa partner concentration 90 nM). The method, boiled down:
as §1

Experiment [17] has as its system THRa homodimer (NR concentration 90 nM). The gist of the method: as §1
In experiment [18] the test system is VDR homodimer (NR concentration 270 nM). The method, boiled down:
as §1

CAATCTAGGTCAAAGGTCAAAGTCGAGCCAACCA: the PBM binding z-score in experiment [1] came out at 8.91; in experiment [2], 9.32; in experiment [3] it was 3.79; in experiment [4], 6.44; in experiment [5], 3.41; in [6], 6.92. Besides, the PBM binding z-score worked out at 1.82 in experiment [7]; 8.3 in [8]; 1.8 in experiment [9]; 5.89 in experiment [10]; 5.31 in [11]; 8.93 in experiment [12]. The PBM binding z-score was 7.21 in experiment [13]; 2.92 in experiment [14]; 10.3 in experiment [15]; 4.99 in [16]; 2.3 in experiment [17]; 2.73 in [18].

As for CCTTACGGGTCTCTCCAGGTTATAGCATCGGAGT, the PBM binding z-score in experiment [1] was 0.165; in [2], 0.161; in experiment [3], -0.412; in experiment [4], -0.96; in [5], 0.354; in [6], 0.294. Besides, the PBM binding z-score in [7] is -0.138; in experiment [8], 0.923; in [9], 0.0233; in [10] it was 0.15; in experiment [11], 0.324; in [12] it was 0.139. The PBM binding z-score is 0.231 in [13]; -0.347 in experiment [14]; 0.0573 in [15]; 3.09 in experiment [16]; 0.346 in experiment [17]; 0.105 in experiment [18].

For the sequence CCTAGTAGGTTATGGGGCATTCAGGCAACGGTGA, the PBM binding z-score was 4.52 in experiment [1]; 5.34 in experiment [2]; 0.403 in [3]; -0.728 in experiment [4]; 1.28 in experiment [5]; 0.0613 in experiment [6]. The PBM binding z-score in experiment [7] is 0.02; in [8], 0.431; in experiment [9] it was 0.456; in experiment [10], 1.13; in experiment [11], 0.8; in experiment [12], 0.878. Further, the PBM binding z-score in experiment [13] is 0.852; in experiment [14] it was -0.581; in [15], 0.835; in experiment [16], 0.719; in [17], 0.289; in experiment [18], 0.0809.

TCTACTTGGTCACGGAGGTCACACACGACGGGTA: the PBM binding z-score in [1] came out at 3.04; in [2] it was 4.21; in experiment [3], 1.37; in [4], 1.65; in [5], 3.86; in experiment [6] it was 4.67. Besides, the PBM binding z-score came out at 2.05 in experiment [7]; 4.97 in experiment [8]; 2.04 in [9]; 3.89 in experiment [10]; 4.43 in experiment [11]; 5.15 in [12]. The PBM binding z-score is 5.47 in experiment [13]; 1.33 in experiment [14]; 5.3 in [15]; 3.6 in experiment [16]; 3.15 in [17]; 3.56 in experiment [18].

As to GCTGCTAGGTCAGGTTGGTCAGCTAACGGGTACG, the PBM binding z-score is 2.95 in experiment [1]; 2.05 in experiment [2]; -0.747 in [3]; -0.959 in experiment [4]; 0.974 in [5]; 0.333 in experiment [6]. The PBM binding z-score was -0.532 in experiment [7]; 0.458 in experiment [8]; -0.285 in [9]; 3.33 in experiment [10]; 2.53 in experiment [11]; 2.7 in [12]. Moreover, the PBM binding z-score was 3.45 in experiment [13]; 0.582 in experiment [14]; 0.927 in experiment [15]; 1.84 in experiment [16]; 0.48 in experiment [17]; 0.466 in experiment [18].

TAGCCTAGGTCATTCAGGGGCTAGTATAGAAAGC: the PBM binding z-score in experiment [1] was 1.49; in [2], 2.56; in [3], -0.0413; in [4] it was 0.573; in experiment [5], 1.3; in experiment [6], 2.36. Also, the PBM binding z-score in [7] is -0.268; in experiment [8], 2.79; in experiment [9] it was -0.106; in experiment [10], 3.76; in [11], 2.84; in [12], 4.98. In addition, the PBM binding z-score in [13] was 4.16; in experiment [14], 1.94; in experiment [15] it was 2.89; in experiment [16], 3.74; in experiment [17], 0.0111; in [18], 0.805.

Take CCTACTGGGCCATTCAGAGGTCATCGATCATATG: the PBM binding z-score was 4.55 in experiment [1]; 4.6 in [2]; 1.41 in [3]; -0.27 in [4]; 5.67 in experiment [5]; 5.11 in experiment [6]. Also, the PBM binding z-score in experiment [7] was determined as 2.18; in experiment [8], 5.25; in experiment [9] it was 1.9; in [10], 3.29; in experiment [11] it was 4.27; in experiment [12], 4.89. The PBM binding z-score in [13] was 3.64; in experiment [14], 0.733; in experiment [15], 4.44; in experiment [16], 3.34; in [17] it was 1.72; in experiment [18], 3.03.

Take AGTCAAAGTTCACTAGGTTACGTAAGATTCAGCT: the PBM binding z-score turned out to be 3.75 in experiment [1]; 5.6 in [2]; 1.8 in experiment [3]; 1.2 in experiment [4]; 1.99 in [5]; 4.58 in experiment [6]. Moreover, the PBM binding z-score turned out to be 4.84 in [7]; 4.08 in experiment [8]; 2.05 in [9]; 4.93 in experiment [10]; 4.27 in [11]; 5.33 in experiment [12]. The PBM binding z-score was found to be 6.12 in [13]; 4.29 in [14]; 4.53 in experiment [15]; 2.55 in [16]; 0.508 in experiment [17]; 3.98 in [18].
